Assay results as given in PubChem BioAssay AID1671202 (University of Kansas High Throughput Screening Laboratory, 2021).
Screen size: about 190,000 compounds; about 6,900 (3.6%) were called active. Many of the other results were omitted from the sample, so actives are more common in it than they were. Values without a mark were called inactive. Cut-off read from the data, not from the text of the source: active = inhibition above about 50%; inactive = the rest.

These molecules were tested against Huntingtin (Homo sapiens) (UniProt P42858) (assay: mutant huntingtin-calmodulin interaction inhibitors – biochemical, AlphaScreen, primary screen (AID 1671202;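 note: 0% = both proteins with DMSO and 100% = one protein alone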)). Conditions: AlphaScreen His-mHTT/GST-CaM binding, luminescence; at 15 µM, active compounds read high.
Sequence of Huntingtin (Homo sapiens) (P42858 whole entry, looked up, stated change not applied): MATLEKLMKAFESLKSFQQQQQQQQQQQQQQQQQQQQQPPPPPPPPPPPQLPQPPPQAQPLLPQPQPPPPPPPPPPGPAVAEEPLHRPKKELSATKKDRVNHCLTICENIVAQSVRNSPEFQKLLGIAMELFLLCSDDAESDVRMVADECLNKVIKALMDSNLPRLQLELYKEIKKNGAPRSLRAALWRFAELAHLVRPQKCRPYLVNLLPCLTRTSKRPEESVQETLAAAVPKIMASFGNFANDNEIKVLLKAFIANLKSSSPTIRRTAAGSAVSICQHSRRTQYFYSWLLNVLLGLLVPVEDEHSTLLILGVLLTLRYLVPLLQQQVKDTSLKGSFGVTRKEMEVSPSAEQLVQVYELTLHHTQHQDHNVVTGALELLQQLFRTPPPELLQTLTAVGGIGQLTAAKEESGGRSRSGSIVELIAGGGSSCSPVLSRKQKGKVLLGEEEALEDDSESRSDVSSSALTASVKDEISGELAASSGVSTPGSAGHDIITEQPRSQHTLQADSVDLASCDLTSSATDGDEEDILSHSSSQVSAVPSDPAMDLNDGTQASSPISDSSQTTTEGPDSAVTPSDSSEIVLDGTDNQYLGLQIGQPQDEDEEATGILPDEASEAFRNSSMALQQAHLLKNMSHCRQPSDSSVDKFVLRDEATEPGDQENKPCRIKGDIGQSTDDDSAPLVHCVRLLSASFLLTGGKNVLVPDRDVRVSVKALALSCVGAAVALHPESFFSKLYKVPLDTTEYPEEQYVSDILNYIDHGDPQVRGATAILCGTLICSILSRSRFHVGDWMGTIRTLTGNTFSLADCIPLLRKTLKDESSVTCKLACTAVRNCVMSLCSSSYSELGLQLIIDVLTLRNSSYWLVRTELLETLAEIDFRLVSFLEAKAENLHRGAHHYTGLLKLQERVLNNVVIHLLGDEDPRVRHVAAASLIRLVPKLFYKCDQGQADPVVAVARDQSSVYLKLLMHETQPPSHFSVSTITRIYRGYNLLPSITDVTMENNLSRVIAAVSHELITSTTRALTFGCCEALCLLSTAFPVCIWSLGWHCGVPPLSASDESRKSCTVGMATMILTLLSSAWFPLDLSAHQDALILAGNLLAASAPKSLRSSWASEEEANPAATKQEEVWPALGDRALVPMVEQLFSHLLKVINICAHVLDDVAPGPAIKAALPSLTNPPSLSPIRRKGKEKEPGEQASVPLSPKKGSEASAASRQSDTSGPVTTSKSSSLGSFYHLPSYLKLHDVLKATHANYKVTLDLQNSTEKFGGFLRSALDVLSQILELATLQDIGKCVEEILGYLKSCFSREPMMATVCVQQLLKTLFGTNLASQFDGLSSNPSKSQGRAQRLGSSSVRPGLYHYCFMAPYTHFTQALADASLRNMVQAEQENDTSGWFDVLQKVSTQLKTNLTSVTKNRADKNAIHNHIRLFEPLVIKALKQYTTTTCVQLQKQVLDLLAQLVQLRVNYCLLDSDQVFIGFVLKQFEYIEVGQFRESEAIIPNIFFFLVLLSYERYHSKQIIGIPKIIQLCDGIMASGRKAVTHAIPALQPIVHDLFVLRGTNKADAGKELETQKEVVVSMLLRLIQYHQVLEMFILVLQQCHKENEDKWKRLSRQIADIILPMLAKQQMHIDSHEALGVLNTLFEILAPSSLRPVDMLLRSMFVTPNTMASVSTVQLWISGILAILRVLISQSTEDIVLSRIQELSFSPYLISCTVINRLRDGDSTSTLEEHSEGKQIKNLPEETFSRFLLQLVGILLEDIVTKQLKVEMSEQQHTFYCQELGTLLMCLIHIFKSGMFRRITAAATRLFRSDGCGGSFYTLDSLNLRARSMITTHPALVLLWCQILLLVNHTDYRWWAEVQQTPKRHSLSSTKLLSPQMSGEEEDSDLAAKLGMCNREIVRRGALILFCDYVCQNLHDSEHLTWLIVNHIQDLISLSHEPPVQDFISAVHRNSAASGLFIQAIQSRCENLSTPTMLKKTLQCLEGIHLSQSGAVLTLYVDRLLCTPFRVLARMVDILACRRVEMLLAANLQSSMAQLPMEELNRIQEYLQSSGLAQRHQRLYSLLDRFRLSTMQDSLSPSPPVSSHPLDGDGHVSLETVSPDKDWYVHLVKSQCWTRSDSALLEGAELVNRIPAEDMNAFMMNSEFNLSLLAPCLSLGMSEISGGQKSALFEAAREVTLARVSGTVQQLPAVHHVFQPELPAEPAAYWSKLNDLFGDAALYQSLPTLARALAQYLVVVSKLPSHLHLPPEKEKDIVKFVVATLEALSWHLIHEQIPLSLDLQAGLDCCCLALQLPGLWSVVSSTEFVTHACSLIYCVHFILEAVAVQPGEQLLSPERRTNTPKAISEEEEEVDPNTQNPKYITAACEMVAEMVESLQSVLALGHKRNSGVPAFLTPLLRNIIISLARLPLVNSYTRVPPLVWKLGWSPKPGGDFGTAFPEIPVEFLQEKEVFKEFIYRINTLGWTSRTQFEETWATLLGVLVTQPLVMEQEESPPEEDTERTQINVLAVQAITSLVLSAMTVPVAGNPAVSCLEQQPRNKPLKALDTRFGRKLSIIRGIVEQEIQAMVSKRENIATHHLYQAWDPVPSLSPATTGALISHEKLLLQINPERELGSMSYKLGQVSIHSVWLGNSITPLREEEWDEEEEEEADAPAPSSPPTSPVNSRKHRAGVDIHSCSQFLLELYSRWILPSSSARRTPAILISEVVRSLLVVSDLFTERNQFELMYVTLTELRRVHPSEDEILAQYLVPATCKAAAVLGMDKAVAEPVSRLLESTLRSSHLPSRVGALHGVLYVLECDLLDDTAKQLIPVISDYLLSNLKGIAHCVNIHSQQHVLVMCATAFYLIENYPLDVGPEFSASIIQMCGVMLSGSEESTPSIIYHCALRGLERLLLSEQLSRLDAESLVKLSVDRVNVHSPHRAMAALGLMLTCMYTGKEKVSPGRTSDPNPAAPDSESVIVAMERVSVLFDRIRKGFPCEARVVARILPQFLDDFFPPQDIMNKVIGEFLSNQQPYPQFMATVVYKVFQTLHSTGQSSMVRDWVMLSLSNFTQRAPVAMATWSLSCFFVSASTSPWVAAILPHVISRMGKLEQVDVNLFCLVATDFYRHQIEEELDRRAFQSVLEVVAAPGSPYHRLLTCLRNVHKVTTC

SMILES	inhibition
Cc1c(NC(=O)c2cccc([N+](=O)[O-])c2C)cccc1-c1nc2ccccc2[nH]1	16%
Cc1cc(C)cc(NC(=O)NC2CCN(c3ccccc3)C2=O)c1 (centres undefined)	-6.4%
COCCCNC(=O)c1ccc2c(c1)ncn2-c1ccc(F)c(F)c1	9%
CCCc1ccc(OCC(O)CN2CCN(C(=O)OCC)CC2)cc1 (centres undefined)	24.7%
O=C(Nc1ccc2c(c1)OCCO2)N1CCCC1c1ccc(Cl)cc1 (centres undefined)	10.2%
COc1ccc(-c2cc3nc4c(c(=O)n3[nH]2)CN(C(=O)c2ccccc2Cl)CC4)cc1	62.5% (active)
O=C(NC(n1cnc2c(Cl)ncnc21)C(Cl)(Cl)Cl)c1ccccc1 (centres undefined)	-3%
CCCn1c(=O)c2sc(N3CCCC3)nc2n(CC(=O)Nc2cc(F)cc(F)c2)c1=O	-10.6%
Cc1cccc(CSC2=NCCN2C(=O)Cc2ccc(F)cc2)c1	-24%
O=C(Nc1ccc([N+](=O)[O-])cc1)C12CC3CC(C1)CC(c1ccccc1)(C3)C2	14.9%
COc1cccc(C=C2Oc3c(ccc4c3CN(Cc3cc(OC)c(OC)c(OC)c3)CO4)C2=O)c1	56.5% (active)
COC(=O)c1ccccc1NC(=O)N1CCc2[nH]cnc2C1c1ccncc1 (centres undefined)	7.22%
COc1ccc(NC(=O)N2CCCC2c2nc(-c3ccc(F)cc3F)no2)cc1F (centres undefined)	5.86%
Cc1ccc2[nH]cc(CCN3CC(C(=O)Nc4cccc(C)c4C)CC3=O)c2c1 (centres undefined)	30.5%
Cc1ccc(NC(=O)CSc2cccc3cccnc23)c(C)c1	86% (active)
CC(C)C[C@@H](COCc1ccc(Cl)cc1)N1CCN(C(=O)c2ccc(Cl)cc2Cl)CCC1=O	86% (active)
O=C(CC1CCCCC1)N1CCCC(COc2ccc(C(=O)N3CCCCC3)cc2)C1 (centres undefined)	13.4%
COc1ccc([N+](=O)[O-])cc1-n1c(C)ccc1C	51.9% (active)
COc1ccccc1NC(=O)Cn1nnc(-c2ccccc2F)n1	-2.8%
CN(C)c1ccc(C(=O)N2N=C(c3ccc(Br)cc3)CC2(O)C(F)(F)F)cc1 (centres undefined)	13%
Cc1ccc(N2CC(C(=O)N(C)C(C)C)CC2=O)cc1 (centres undefined)	-4.2%
CCc1ccccc1NC(=O)NCCNc1cc(-n2nc(C)cc2C)nc(C)n1	-5.7%
NS(=O)(=O)c1ccc(Nc2nc(-c3ccccc3)cs2)cc1	21%
COc1ccc(C(=O)N2CCC(c3cc(N)on3)CC2)cc1F	3.7%
